The full data set covers some 8,800 targets. This sample favours those with a hit. About 0.5% of all pairs of compound and target were hits. Unmarked numbers belong to inactive results.
What was measured:
Experiment in all cases: log2 fold change, soluble protein after heating vs DMSO (PISA); higher = thermal stabilisation; K562 lysate, 10 uM; active = over 0.2 and 3.5 SD of the protein, either way, in both replicates (recomputed)
[1] = compound: NCC(=O)Nc1ccc(-n2nc(C(F)(F)F)cc2-c2ccc3c(ccc4ccccc43)c2)cc1
In short: (§1)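 Dounce homogenisation of K562 pellets in PBS pH 7.4 with 1 mM MgCl2 produced a crude extract, used at 1 mg/mL protein. Exposure to 10 μM compound lasted 30 min, and aliquots were then heated for 3 min across 48°C-58°C, pooled and brought to 0.5% NP-40 at 4°C. The supernatant after 21,000xg for 90 min was quantified by TMTpro 16plex LC-MS/MS with channel sums equalised. Duplicate values are given as log-two fold change in thermal stability relative to solvent controls.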

vorinostat = compound: O=C(CCCCCCC(=O)Nc1ccccc1)NO [vorinostat]
In short: as §1

silmitasertib = compound: O=C(O)c1ccc2c(c1)nc(Nc1cccc(Cl)c1)c1ccncc12 [silmitasertib]
In short: as §1

[2] = compound: O=C1NC(=O)C(c2cnc3ccccn23)=C1c1cn2c3c(cc(F)cc13)CN(C(=O)N1CCCCC1)CC2
In short: as §1

entospletinib = compound: c1cn2cc(-c3ccc4cn[nH]c4c3)nc(Nc3ccc(N4CCOCC4)cc3)c2n1 [entospletinib]
In short: as §1

UniProt O43709, sequence (O43709 whole entry, looked up): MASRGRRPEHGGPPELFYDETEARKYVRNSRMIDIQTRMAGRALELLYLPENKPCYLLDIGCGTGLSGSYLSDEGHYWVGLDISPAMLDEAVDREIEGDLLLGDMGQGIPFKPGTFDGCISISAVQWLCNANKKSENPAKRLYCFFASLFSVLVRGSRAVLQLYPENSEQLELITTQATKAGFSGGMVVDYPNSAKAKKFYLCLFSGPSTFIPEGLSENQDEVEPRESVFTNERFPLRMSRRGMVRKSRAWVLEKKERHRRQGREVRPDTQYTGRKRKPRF
UniProt P15056, sequence (P15056 whole entry, looked up): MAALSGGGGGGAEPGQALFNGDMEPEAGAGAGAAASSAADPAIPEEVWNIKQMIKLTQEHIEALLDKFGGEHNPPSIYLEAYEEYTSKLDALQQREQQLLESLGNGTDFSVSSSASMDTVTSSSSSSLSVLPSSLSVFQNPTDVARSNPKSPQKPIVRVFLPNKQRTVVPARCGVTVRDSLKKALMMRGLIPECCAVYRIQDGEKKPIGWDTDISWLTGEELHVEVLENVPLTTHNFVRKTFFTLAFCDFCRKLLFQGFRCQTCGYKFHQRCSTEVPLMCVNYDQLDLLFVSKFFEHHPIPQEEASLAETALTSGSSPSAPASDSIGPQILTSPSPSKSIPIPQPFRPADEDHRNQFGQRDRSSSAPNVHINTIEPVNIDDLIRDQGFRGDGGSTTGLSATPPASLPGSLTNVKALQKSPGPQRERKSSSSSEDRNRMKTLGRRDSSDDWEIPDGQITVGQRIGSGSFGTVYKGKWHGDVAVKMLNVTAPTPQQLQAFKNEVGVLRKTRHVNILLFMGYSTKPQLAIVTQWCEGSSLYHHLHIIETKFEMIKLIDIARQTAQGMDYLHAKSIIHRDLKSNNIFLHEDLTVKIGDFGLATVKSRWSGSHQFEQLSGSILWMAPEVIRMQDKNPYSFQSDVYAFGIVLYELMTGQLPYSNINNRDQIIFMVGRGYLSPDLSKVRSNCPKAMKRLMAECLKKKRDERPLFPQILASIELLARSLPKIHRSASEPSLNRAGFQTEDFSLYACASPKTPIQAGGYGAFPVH
UniProt P24863, sequence (P24863 whole entry, looked up): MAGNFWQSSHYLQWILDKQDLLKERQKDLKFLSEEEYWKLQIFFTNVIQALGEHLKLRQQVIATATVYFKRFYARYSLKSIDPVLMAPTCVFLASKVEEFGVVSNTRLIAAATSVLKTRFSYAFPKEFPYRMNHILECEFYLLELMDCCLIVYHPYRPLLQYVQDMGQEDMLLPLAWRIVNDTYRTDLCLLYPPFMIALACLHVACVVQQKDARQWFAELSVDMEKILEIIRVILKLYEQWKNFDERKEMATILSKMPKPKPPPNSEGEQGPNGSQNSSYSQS
UniProt Q9H257, sequence (Q9H257 whole entry, looked up): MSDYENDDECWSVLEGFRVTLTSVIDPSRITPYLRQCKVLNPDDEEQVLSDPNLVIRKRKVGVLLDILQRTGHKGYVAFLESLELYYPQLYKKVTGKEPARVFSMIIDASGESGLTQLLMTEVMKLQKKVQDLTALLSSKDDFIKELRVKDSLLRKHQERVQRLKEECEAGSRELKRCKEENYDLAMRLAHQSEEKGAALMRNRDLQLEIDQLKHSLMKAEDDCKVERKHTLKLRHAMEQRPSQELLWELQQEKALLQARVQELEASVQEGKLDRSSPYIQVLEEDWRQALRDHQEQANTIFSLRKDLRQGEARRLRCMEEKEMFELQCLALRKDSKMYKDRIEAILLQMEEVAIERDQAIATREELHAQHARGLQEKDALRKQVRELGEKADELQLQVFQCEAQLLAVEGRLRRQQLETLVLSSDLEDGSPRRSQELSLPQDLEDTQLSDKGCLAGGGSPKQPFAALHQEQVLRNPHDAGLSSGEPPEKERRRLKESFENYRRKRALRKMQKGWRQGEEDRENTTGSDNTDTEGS
UniProt Q7Z3E2, sequence (Q7Z3E2 whole entry, looked up): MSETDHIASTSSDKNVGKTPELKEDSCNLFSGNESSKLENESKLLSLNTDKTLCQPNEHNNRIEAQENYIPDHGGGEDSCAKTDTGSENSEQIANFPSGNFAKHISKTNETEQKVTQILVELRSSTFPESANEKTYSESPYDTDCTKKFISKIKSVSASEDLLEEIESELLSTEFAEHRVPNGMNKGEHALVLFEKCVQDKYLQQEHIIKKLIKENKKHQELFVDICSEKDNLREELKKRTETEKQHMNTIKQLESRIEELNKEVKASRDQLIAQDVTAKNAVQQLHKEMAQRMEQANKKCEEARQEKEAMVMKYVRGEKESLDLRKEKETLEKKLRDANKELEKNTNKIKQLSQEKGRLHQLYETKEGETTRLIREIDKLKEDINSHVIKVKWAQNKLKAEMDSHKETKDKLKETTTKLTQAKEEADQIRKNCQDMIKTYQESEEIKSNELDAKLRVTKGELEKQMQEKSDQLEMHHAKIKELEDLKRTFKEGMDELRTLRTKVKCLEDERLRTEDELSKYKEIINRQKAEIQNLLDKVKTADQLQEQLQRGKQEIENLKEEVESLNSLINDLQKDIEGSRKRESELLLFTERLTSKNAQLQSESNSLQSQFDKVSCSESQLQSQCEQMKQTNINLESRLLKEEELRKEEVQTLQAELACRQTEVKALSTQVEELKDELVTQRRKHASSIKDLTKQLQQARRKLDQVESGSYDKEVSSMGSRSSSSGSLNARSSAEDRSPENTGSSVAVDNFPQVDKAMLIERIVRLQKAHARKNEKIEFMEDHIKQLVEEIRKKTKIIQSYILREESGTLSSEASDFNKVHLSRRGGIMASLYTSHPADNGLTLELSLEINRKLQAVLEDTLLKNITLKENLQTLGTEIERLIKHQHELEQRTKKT
UniProt Q99700, sequence (Q99700 whole entry, looked up): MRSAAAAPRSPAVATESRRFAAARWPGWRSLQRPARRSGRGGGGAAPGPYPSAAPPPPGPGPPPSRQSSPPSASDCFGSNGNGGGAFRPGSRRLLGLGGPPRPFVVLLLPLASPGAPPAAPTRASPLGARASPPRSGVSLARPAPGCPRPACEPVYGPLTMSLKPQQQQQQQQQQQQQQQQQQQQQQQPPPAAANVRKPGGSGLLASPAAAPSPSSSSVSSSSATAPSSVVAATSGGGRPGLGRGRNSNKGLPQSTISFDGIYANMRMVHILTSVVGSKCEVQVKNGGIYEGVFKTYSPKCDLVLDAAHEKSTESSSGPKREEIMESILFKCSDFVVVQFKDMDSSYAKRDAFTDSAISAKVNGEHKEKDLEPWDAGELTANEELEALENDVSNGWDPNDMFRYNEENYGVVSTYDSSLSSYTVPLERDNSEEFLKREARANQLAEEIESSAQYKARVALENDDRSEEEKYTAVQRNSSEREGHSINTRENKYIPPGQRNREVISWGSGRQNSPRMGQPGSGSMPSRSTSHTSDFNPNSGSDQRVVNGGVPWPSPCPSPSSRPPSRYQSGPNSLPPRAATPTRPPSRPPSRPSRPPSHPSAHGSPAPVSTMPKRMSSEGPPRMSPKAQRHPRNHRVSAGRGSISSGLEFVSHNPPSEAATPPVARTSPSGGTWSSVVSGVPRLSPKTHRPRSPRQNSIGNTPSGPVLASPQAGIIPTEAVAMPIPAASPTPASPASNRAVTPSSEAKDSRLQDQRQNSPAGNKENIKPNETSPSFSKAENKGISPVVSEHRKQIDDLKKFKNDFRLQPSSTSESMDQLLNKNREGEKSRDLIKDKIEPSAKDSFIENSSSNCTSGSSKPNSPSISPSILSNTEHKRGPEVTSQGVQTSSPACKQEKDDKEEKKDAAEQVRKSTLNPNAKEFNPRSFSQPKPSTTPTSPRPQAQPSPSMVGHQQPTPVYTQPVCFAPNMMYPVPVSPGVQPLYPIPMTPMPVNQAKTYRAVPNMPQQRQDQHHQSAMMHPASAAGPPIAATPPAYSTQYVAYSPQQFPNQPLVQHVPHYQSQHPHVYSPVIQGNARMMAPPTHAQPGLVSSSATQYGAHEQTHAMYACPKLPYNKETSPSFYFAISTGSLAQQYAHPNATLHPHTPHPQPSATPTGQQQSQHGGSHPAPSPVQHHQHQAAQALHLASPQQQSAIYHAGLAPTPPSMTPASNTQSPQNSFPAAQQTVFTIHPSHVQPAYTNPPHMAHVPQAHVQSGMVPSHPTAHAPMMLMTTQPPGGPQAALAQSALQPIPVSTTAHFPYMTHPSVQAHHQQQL
UniProt Q00535, sequence (Q00535 whole entry, looked up): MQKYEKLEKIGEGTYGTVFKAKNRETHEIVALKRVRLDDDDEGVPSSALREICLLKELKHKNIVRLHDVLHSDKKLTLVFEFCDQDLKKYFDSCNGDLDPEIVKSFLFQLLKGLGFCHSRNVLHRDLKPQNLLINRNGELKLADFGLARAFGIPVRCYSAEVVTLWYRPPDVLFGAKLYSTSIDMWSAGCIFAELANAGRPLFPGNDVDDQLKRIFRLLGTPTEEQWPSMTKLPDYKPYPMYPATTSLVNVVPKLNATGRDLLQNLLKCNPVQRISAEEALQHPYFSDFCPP
UniProt P33681, sequence (P33681 whole entry, looked up): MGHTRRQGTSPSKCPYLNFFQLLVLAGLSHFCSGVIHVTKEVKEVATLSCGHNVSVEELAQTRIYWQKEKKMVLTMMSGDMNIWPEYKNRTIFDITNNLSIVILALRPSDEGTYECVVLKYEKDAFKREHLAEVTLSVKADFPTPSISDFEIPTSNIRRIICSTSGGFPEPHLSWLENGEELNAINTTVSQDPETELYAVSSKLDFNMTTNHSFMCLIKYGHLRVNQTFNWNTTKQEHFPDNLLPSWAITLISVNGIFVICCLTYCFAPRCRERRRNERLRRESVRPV

Target | log2 fold change [1] | log2 fold change (vorinostat) | log2 fold change (silmitasertib) | log2 fold change [2] | log2 fold change (entospletinib)
CD80 (UniProt P33681) | 0.018 | -0.028 | -0.067 | -0.066 | -0.162
CDK5 (UniProt Q00535) | -0.036 | -0.232 | 0.855 (active) | 0.179 | 0.036
BRAF (UniProt P15056) | -0.001 | -0.339 | 0.061 | -0.008 | 0.037
CCDC186 (UniProt Q7Z3E2) | 0.052 | 0.005 | 0.057 | 0.012 | -0.01
BTAF1 (UniProt O14981) | 0.01 | -0.45 (active) | 0.003 | -0.008 | -0.031
BUD23 isoform 3 (UniProt O43709) | 0.007 | 0.014 | -0.07 | -0.021 | 0.055
CARD9 (UniProt Q9H257) | 0.008 | -0.217 (active) | 0.011 | 0.014 | -0.038
ATXN2 (UniProt Q99700) | 0.024 | -0.282 (active) | -0.01 | -0.005 | -0.008
CCNC (UniProt P24863) | 0.159 | -0.001 | 0.338 | -0.092 | 0.029

— the supplement of paper PMC10849652
